# CHO-K1 Ca ag: counter-screen for M1 agonists: effect in parental CHO-K1 cells. Fluo-8 calcium fluorescence; scaled to maximal ATP response, vehicle zero. activation, % at 3 µM. 360,000 tested, 0.48% active. AID 602248, 2012; in the data active = activation above about 15%;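 also: untransfected CHO-K1 host cells lacking M1 receptor as counterscreen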
# M1 PAM parental: nonselective calcium activators in parental CHO-K1 cells, primary screen, counter-screen for M1 PAM project, cell-based, Fluo-8 calcium fluorescence, full deck, 1536-well | 360,000 tested, 0.02% active | ATP EC20; 0% at ATP EC20, 100% at ATP max | activation, % at 3 µM;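 active = activation above the run cutoff, the mean activation of all test compounds plus 3 SD, cut at about 40% in these data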;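 also: peak over basal fluorescence ratio in a 140 s read after ATP addition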
# M1 antag: human M1 muscarinic receptor antagonists, primary screen, CHO-K1 cells, Fluo-8 calcium fluorescence, 1536-well. Muscarinic acetylcholine receptor M1 (Homo sapiens), P11229. CHO-K1 hM1, ACh EC80 antagonist. 360,000 tested, 1.3% active. inhibition, % at 3 µM;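 active = percent inhibition above its own plate's cutoff, namely the mean of that plate's compound wells plus 3 SD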;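 also: peak over basal fluorescence ratio during 140 s after agonist addition; 0% = ACh EC80 plus DMSO and 100% = DMSO alone without agonist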
# Target sequence (P11229 whole entry, looked up): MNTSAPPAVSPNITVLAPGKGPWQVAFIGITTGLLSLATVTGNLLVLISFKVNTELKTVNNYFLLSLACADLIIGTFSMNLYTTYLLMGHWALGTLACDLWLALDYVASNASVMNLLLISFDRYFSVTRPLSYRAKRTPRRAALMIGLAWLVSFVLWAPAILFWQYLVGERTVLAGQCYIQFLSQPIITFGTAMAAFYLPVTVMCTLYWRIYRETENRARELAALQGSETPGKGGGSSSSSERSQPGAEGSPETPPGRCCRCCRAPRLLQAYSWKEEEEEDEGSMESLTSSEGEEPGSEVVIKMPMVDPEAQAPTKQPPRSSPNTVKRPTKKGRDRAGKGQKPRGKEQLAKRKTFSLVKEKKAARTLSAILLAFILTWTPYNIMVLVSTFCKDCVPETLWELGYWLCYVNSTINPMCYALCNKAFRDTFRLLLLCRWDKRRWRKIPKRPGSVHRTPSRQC
# M1 ag: human M1 muscarinic receptor agonists, primary screen, Fluo-8 calcium fluorescence, CHO-K1 cells, HTS; CHO-K1 hM1, agonist mode; 0% DMSO, 100% acetylcholine EC100; activation, % at 3 µM; 360,000 tested, 0.33% active; AID 588814, 2011;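 active = activation above the run's mean compound activation plus 3 SD, cut at about 16% in these data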;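 also: peak over basal fluorescence ratio within a 140 s kinetic read after compound addition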
# M1 PAM: human M1 muscarinic receptor positive allosteric modulators, primary screen, CHO-K1 cells, Fluo-8 calcium fluorescence, 1536-well. Muscarinic acetylcholine receptor M1 (Homo sapiens), P11229. CHO-K1 hM1, ACh EC20; 0% = ACh EC20, 100% = maximal ACh. activation, % at 3 µM. 360,000 tested, 0.088% active. AID 588819, 2011; in the data active = activation above about 19%, passing the limit was not always enough
# CHO-K1 Ca antag: counter-screen for M1 antagonists: effect in parental CHO-K1 cells; 360,000 tested, 0.6% active; AID 602250; ATP-induced calcium, Fluo-8 fluorescence; inhibition, % at 3 µM;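 active = inhibition above a per-plate cutoff, the plate's mean sample inhibition plus 3 SD, cut at about 24% in these data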;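 also: 0% = DMSO plus EC80 ATP and 100% = DMSO alone without ATP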
# Numbers without * were called inactive; ! = not active in a repeat. Only some compounds are listed: those with a hit (about 2.4% of all), similar ones and a draw of the others.
SMILES,CHO-K1 Ca ag,M1 PAM parental,M1 antag,M1 ag,M1 PAM,CHO-K1 Ca antag
CCOc1nc(Nc2ccc(Cl)cc2)nc(OCC)n1,0,4,-1,-9,-2,-11
COc1ccc(NC(=O)Nc2ccc3c(c2)N(C)C(=O)CS3)cc1Cl,7,-2,23,3,-10,28*
CC1CCCCC1NC(=O)CSc1ccsc1[N+](=O)[O-] (centres undefined),2,22,-8,-10,10,-5
COc1ccc(CCC(=O)OCC(=O)Nc2sccc2C(N)=O)cc1OC,15,-15,24,2,-12,26*
CCC(CC)CN1CCC(CN2C(=S)NC[C@@H]2[C@@H](C)CC)CC1,1,9,-5,-11,-5,-15
C=CCn1c(=O)c2c(nc(-n3nc(C)cc3C)n2C)n(C)c1=O,0,5,-26,-2,10,-11
O=c1c2cn(Cc3ccc(F)cc3)c3ccccc3c-2nn1Cc1ccc(F)cc1,0,-6,-7,-1,5,-8
FC(F)(F)c1cnc2c(c1)[nH]c(=S)n2-c1ccc(Cl)cc1,16*,5,20,0,-20,2
CCN(CC)CC(=O)Nc1ccccc1SCC(=O)Nc1ccsc1C(=O)OC,1,4,-6,-15,8,-11
O=C(CCn1c(SCC(=O)NCc2ccco2)nc2ccccc2c1=O)NCCc1ccccc1,3,16,-3,-3,1,-5
N#CC(c1nc2ccccc2nc1N1CCCC1)S(=O)(=O)c1ccccc1 (centres undefined),1,-4,11,-2,1,-6
CN1CCC(OC(=O)COc2ccccc2)CC1,0,2,51*,-3,-18,-2
COc1ccc(NC(=O)CCc2nnc3ccc(NCc4ccco4)nn23)cc1,1,20,20,-1,26*,-14
O=S(=O)(c1ccccc1F)N1CCC(Oc2ccc(-n3cnnn3)cc2)CC1,22*,-3,21,6,-13,-1
COc1cc2[nH]c(=O)n(CCCC(=O)N3CC=C(c4ccccc4)CC3)c(=O)c2cc1OC,0,-2,32*,-4,-8,2
CC1=[N+](C)c2c(ccc3cccnc23)C1(C)C,16*,-9,29,-10,-19,34*
[2H]c1c([2H])c([2H])c(C(=O)c2sc(N3CCCCCC3)nc2-c2ccccc2)c([2H])c1[2H],0,9,39*,-5,-19,-6
c1ccc(-c2nc(N3CCCCC3)nc3ccccc23)cc1,0,15,6,-5,-2,-3
Cc1ccc(SCC(=O)Nc2ccc(N3CCN(C)CC3)c(F)c2)c(C)c1,2,20,30*,-16,-38,-13
Cc1ccc(C(=O)N/C(=C\c2ccc(Cl)cc2)C(=O)NCCN2CCOCC2)cc1,0,4,-14,-2,4,3
CN(Cc1ccccc1)C(=O)C1CCN(S(=O)(=O)c2cccc3nonc23)CC1,1,-5,-4,-7,-1,10
COc1cc(C2C(C#N)=C(N)N(Nc3ccccc3)C3=C2C(=O)CC(C)(C)C3)ccc1OCc1ccccc1 (centres undefined),2,5,3,-3,4,-3
COCCn1c(SCC(=O)Nc2cc(C)on2)nnc1C(C)C,0,4,-4,-2,1,-15
CC(C)c1ccc(CNCCCSc2ncccn2)cc1,1,-2,-5,-9,-7,-6
O=C(NCc1cc(C(F)(F)F)ccc1Cl)c1cccc2c1C(=O)c1ccc(N3CCCCC3)cc1S2(=O)=O,0,21,-7,-2,10,-10
SMILES,CHO-K1 Ca ag,M1 PAM parental,M1 antag,M1 ag,M1 PAM,CHO-K1 Ca antag
CN1CCN(CC#CCC(O)(c2ccccc2)C2CCCC2)CC1 (centres undefined),0,-6,34*,-6,-17,17
COc1ccc(COCC(O)CN2CCC(C(N)=O)CC2)cc1OC (centres undefined),19*,17,-6,-5,10,10
c1ccc(CNc2ncnc3nc[nH]c23)cc1,-1,10,-20,-1,2,7
O=C(CC(c1ccc(F)cc1)c1ccco1)N1CCOCC1 (centres undefined),1,-2,13,-3,28*,-11
CCOC(=O)C1(CC2CC2)CCN(Cc2ccc(C(=O)OC)cc2)CC1,1,-5,60*,-5,-24,0
NC1=NC(=O)C(=Cc2ccccc2)S1,0,-9,-6,5,27*,5
O=C(NCCS(=O)(=O)N1CCN(c2ccccc2F)CC1)c1cccs1,3,-5,-7,1,6,3
O=C(O)c1ccccc1-c1c2cc(I)c(=O)c(I)c-2oc2c(I)c(O)c(I)cc12,190*,-9,78*!,279*,-26,71*
CCOc1ccccc1N1CCN(C(=O)c2cc(-c3cc(OC)ccc3OC)nc3ccccc23)CC1,5,7,33*,-1,-10,6
O=C(Nc1ccc([N+](=O)[O-])cc1)C(c1ccccc1)c1ccccc1,7,-6,20,0,-14,11
Cc1ccc(O)c(NC(=O)c2cc(C)no2)c1,-1,-8,6,0,4,-1
CCOC(=O)c1c(-c2ccccc2)csc1NC(=O)c1ccc(N2C(=O)CCC2=O)cc1,0,-13,15,-3,-6,25*
O=C1CSC(=S)N1/N=C/c1cc(Br)c(O)c(Br)c1,106*,-8,90*,251*,-42,45*
COc1cccc(-n2c(=O)n(Cc3ccccc3)c(=O)c3[nH]cnc32)c1,0,3,-9,-4,3,20
O=C(COc1ccccc1Cl)NC(=O)NC1CCCC1,1,17,34*,-9,-22,-9
CC1CCC(C(C)C)C(OC(=O)CSc2nccc(=O)[nH]2)C1 (centres undefined),0,6,13,-7,-7,-1
COc1ccc(CCNC(=O)CCS(=O)(=O)c2ccc3c(c2)NC(=O)CO3)cc1OC,0,3,-12,-2,7,-7
